Most compounds without a hit are left out; they make up all but 2.2% or so of the library.
APP 5UTR inh = APP translation inhibition; SH-SY5Y APP 5'UTR-luciferase reporter, luminescence; inhibition, % at 2 µM; actives 0.82% (n = 190,000); AID 1285;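 active means inhibition above a set limit, derived from the sample mean plus 3 SD, cut at about 45% in these data; inconclusive means one replicate passes the limit while the other fails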
Ba/F3 V617F tox = reduce viability of Ba/F3 cells dependent on JAK2V617F; Ba/F3 EpoR-JAK2V617F viability, ATP luminescence; inhibition, % at 5.6 µM; actives 1.1% (n = 220,000); AID 1446;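 active means inhibition above the campaign mean plus 3 SD over all tested compounds, cut at about 24% in these data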;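 further: cytokine-independent growth of Ba/F3 cells driven by EpoR plus mutant JAK2; 0% = DMSO-treated cells and 100% = JAK inhibitor I control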
BaF3 parental = counter-screen for JAK2V617F inhibitors: parental Ba/F3 viability inhibitors. CellTiter-Glo ATP luminescence. inhibition, % at 5.6 µM. actives 1.1% (n = 220,000). AID 1486;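 active means inhibition above a per-campaign cutoff, the mean inhibition of all tested compounds plus 3 SD, cut at about 27% in these data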;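 further: 0% = DMSO wells and 100% = JAK Inhibitor I control wells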
KLF5 inhibitor = suppresses KLF5 promoter-driven expression; DLD-1 KLF5 promoter-luciferase reporter, luminescence; inhibition, % at 5 µM; actives 0.23% (n = 290,000);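 active means inhibition above a per-plate limit of that plate's mean compound inhibition plus 3 SD, cut at about 60% in these data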;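 further: 0% = DMSO wells and 100% = LY294002 at 200 µM; higher means less KLF5 promoter-driven luciferase light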
IEC-6 cytotox = IEC-6 cytotoxicity, counter-screen for KLF5 inhibitors. luminescence viability. inhibition, % at 5 µM. actives 0.78% (n = 290,000); in the data active means inhibition above about 22%;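 further: 0% = plate median of test compound wells and 100% = cytotoxic reference compound wells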
aSyn UTR inh = 5' untranslated region of α-synuclein, MLPCN primary screen. inhibition, % (tested at 7.5 µM). AID 1813. actives 0.82% (n = 300,000). alpha-synuclein 5'UTR reporter, inhibitor activity; in the data active means inhibition above about 60%; inconclusive means no clear call, values can overlap the other calls;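 further: H4 neuroglioblastoma cells stably carrying SNCA 5'UTR luciferase fusion; 0% = DMSO wells and 100% = positive control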
BaF3 parental 2 = counter-screen for JAK2V617F inhibitors: parental Ba/F3 viability inhibitors | CellTiter-Glo luminescence; cells kept alive by added IL-3 | inhibition, % at 5.6 µM | shares compounds with Ba/F3 V617F tox | actives 31% (n = 580);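 active means cell growth inhibition above the hit limit set in the earlier mutant JAK2 cell screen, cut at about 27% in these data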;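 further: plate controls were DMSO-treated cells for no effect and JAK Inhibitor I control wells for full effect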
JAK2V617F confrm = confirmation: loss of viability in JAK2V617F-dependent Ba/F3 cells; shares compounds with Ba/F3 V617F tox; inhibition, % at 5.6 µM; actives 66% (n = 580); Ba/F3 EpoR-JAK2V617F viability, CellTiter-Glo luminescence; AID 1521;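 active means mean inhibition above the hit cutoff derived in the earlier primary screen, cut at about 25% in these data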;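 further: 0% = DMSO-treated cells and 100% = JAK inhibitor I control wells; higher means lower luminescence from reduced cell ATP and viability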
* = called active by the depositor; ? = inconclusive; nt = no result given.

SMILES	APP 5UTR inh	Ba/F3 V617F tox	BaF3 parental	KLF5 inhibitor	IEC-6 cytotox	aSyn UTR inh	BaF3 parental 2	JAK2V617F confrm
Cc1ccc(C(C)C)c(OCC(=O)N/N=C2\CC(=O)CC(C)(C)C2)c1	nt	nt	nt	1	5	nt	nt	nt
CCOc1ccc(Nc2cc(C)c3ccccc3n2)cc1	nt	nt	nt	-27	2	-85	nt	nt
Cc1cccc(-c2noc(-c3ccc4c(c3)OCO4)n2)c1	-186	-2	4	-141	11	49	nt	nt
COc1cccc(C(=O)O/N=C(\N)c2ccccn2)c1OC	nt	nt	nt	-137	-1	-74	nt	nt
Cc1ccc(CC(=O)NCc2cccnc2)cc1	10	58*	7	-8	-5	-1	-8	-7
COc1ccccc1C(C[N+](=O)[O-])c1c(N)n(C)c(=O)n(C)c1=O (stereo unspecified)	nt	37*	4	-2	3	-10	-1	96*
COc1ccc(C(=O)/C=C/Nc2ccc(S(=O)(=O)Nc3cccc(C(C)=O)c3)cc2)cc1	6	31*	14	5	-1	-12	8	30*
CC(C)=CCN1CCN(Cc2cc(C(C)C)n[nH]2)CC1CCO (stereo unspecified)	-2	-2	7	-3	0	5	nt	nt
Oc1ccccc1/C=N/Nc1nc2ccccc2o1	nt	44*	6	23	10	31	65*	74*
O=C(C=C=Nc1ccccc1)C(=O)N=C=Cc1ccccc1	nt	68*	19	-4	5	-19	5	79*
COC(=O)C(C(=O)OC)C(C)C(C(=O)OC)C(=O)OC	16	61*	12	4	-4	10	-6	-6
C#CCOc1coc(COC(=O)c2ccccc2)cc1=O	nt	nt	nt	-2	-4	-9	nt	nt
O=C(OCC(=O)N1CCN(C(=O)COC(=O)c2ccc(O)cc2O)CC1)c1ccc(O)cc1O	nt	nt	nt	nt	nt	12	nt	nt
COC(=O)c1cn(NC(=O)c2cc([N+](=O)[O-])ccc2F)c(=O)c2ccccc12	23	36*	24	32	6	3	41*	97*
NS(=O)(=O)c1ccc(Sc2nc3ccccc3s2)c([N+](=O)[O-])c1	nt	65*	21	-24	4	67*	36*	93*
O=C(COC(=O)CN1C(=O)C2CCCCC2C1=O)NC1CCS(=O)(=O)C1 (stereo unspecified)	8	-1	2	-9	-1	15	nt	nt
CCN(CC)S(=O)(=O)c1cccc(-n2c(O)c(C=Nc3ccccc3C(=O)O)c3ccccc3c2=O)c1	nt	26*	10	-21	17	-58	9	55*
COc1cc2c(cc1OC)-c1cc(N3CCCc4ccccc43)nc(=O)n1CC2	12	30*	15	-14	-2	29	15	61*
N#CC1=C(N)Oc2cc(N)ccc2C1c1ccsc1 (stereo unspecified)	4	-2	7	-27	-2	-12	nt	nt
CC1CC1C(=O)N(C)CC(=O)Nc1cccc(F)c1 (stereo unspecified)	nt	nt	nt	nt	nt	9	nt	nt
CCCCC(=O)NC(c1ccc([N+](=O)[O-])cc1)c1c(O)ccc2ccccc12 (stereo unspecified)	12	-1	2	-12	10	30	nt	nt
c1ccc(-c2nnc3sc(CN4CCc5ccccc54)cn23)cc1	-4	35*	22	14	8	3	30*	30*
Cc1ccc(O)c(NC(=O)CSc2ccc(Cl)cc2)c1	-17	43*	23	-34	1	-177	21	71*
Cc1cc(Cl)n2c(nc3cc(F)c(F)cc32)c1C#N	88*	48*	24	0	13	39	33*	93*
Cc1cc(NC(=O)c2sc(Nc3ccc(F)cc3)nc2N)no1	-55	98*	23	-23	1	-46	65*	99*
SMILES	APP 5UTR inh	Ba/F3 V617F tox	BaF3 parental	KLF5 inhibitor	IEC-6 cytotox	aSyn UTR inh	BaF3 parental 2	JAK2V617F confrm
Cc1cc2oc(=O)cc(CN3CCCCC3C)c2cc1Cl (stereo unspecified)	nt	nt	nt	-16	-2	34	nt	nt
c1ccc(C2Nc3ccccc3C3OCCCC23)cc1 (stereo unspecified)	nt	nt	nt	-25	6	5	nt	nt
CCCc1nc2n[nH]c(N)c2c2c1CCCC2	-14	25*	3	-2	3	43	-1	39*
O=C(Nc1cc(S(=O)(=O)N2CCCCC2)ccc1N1CCCCC1)c1ccncc1	nt	-4	-11	3	1	19	nt	nt
CCN1CCCC1CNC(=O)c1cc2cc(F)ccc2[nH]1 (stereo unspecified)	nt	nt	nt	-13	4	30	nt	nt
COc1cccc(C(=O)Nc2ccccc2)c1	-45	3	5	-44	2	-122	nt	nt
O=C(Nc1nc(-c2ccc(Cl)cc2Cl)cs1)C1CCCO1 (stereo unspecified)	1	28*	0	-26	-1	-27	-1	2
CN1CCN(NC(=O)c2cc(S(=O)(=O)Nc3ccc(Cl)cc3)ccc2Cl)CC1	nt	-4	-3	-18	-9	-1	nt	nt
CCOC(=O)c1cnc2ccc(OCC)cc2c1NCc1ccccc1	8	24*	-5	-37	12	-10	5	31*
CCOC(=O)c1cnc2ccc(OCC)cc2c1NCc1cccnc1	-9	16	0	-27	6	-43	nt	nt
O=C(c1cc2cc(Br)ccc2o1)N1CCN(c2ccccc2)CC1	nt	nt	nt	-34	-1	-35	nt	nt
COc1ccccc1NS(=O)(=O)c1cccs1	-3	-3	1	-33	3	24	nt	nt
CCN(CC)CCOc1ccc(Br)cc1	1	0	2	8	2	15	nt	nt
Cc1nc(N=C(N)N)nc2ccccc12	-23	34*	20	-7	7	4	29*	51*
Cc1c(C#N)c(NC(=O)CCl)n(Cc2cccs2)c1C	-23	36*	0	18	6	9	35*	97*
O=C(Nc1nc(=O)c2ccccc2s1)c1ccccc1	-66	29*	15	0	1	-157	-3	-12
Cc1ccc(S(=O)(=O)N2CCC(C(=O)N[C@@H](C)C(=O)Nc3ccc4c(c3)OCO4)CC2)cc1	nt	43*	7	-23	2	-5	0	6
O=[N+]([O-])c1ccccc1/C=N/Nc1nccnc1Cl	-67	5	12	-22	4	-184	nt	nt
CC(O)(CS(=O)(=O)Cc1ccccc1)c1ccccc1Cl (stereo unspecified)	nt	nt	nt	6	-3	-3	nt	nt
Nc1nc(CCl)nc(Nc2ccc3ccccc3c2)n1	nt	100*	24	-59	47*	23	9	99*
